{"source": "patent US20210230599", "about": "“STEM-LOOP COMPOSITIONS AND METHODS FOR INHIBITING INTERLEUKIN-8” (VITRISA THERAPEUTICS, INC., published 2021)", "data": [{"target": "Interleukin-8 (IL8, CXCL8), C-terminal His-tagged (Homo sapiens, UniProt P10145 SEQ:1-72)", "test": "competition; competition TR-FRET; G18C", "details": "tags: C-terminal 6xHis (Sino Biological); ssRNA; 2'-F G, 2'-OMe A/C/U, 5' C6NH2, 3' idT", "procedure": "To better understand the sequence requirements and to confirm the stem structures of members of the Aptamer 3 family as determined from sequence covariation analysis from both the primary and secondary (degenerate) selections, a series of variants which included mutations and deletions to the predicted stems were synthesized and screened (Table 24). Activity of each of these variants were tested using a time resolved competition TR-FRET assay in which the labeled parent Aptamer 3 was competed with increasing concentrations of unlabeled variants for binding to IL8 (FIG. 14). Briefly, 2-fold dilutions of thermally equilibrated aptamers were made in TR-FRET Buffer (50 mM MOPS, pH 7.4, 125 mM NaCl, 5 mM KCl, 50 μM CHAPS, 0.1 mg/mL BSA, 1 mM CaCl₂, and 1 mM MgCl₂). 5 μL of aptamer or control solution was added to 5 μl mix of 10 nM C-terminal His-tagged-IL8, 60 nM ALEXA FLUOR® 647-labeled Aptamer, and 5 nM anti-His-Eu (Perkin Elmer) in a black wall low volume 384 well plate (Greiner). For control, 5 μl of 1000-fold excess of unlabeled parent aptamer or 5 μl TR-FRET buffer alone was added to the mix of ALEXA FLUOR® 647-labeled aptamer, His-IL8, and anti-His-Eu. The plate was covered with a plate seal and subsequently incubated in the dark for 1 hour at room temperature. The plate was read on a Biotek CYTATION™ 5 plate reader. […]", "units": {"binding signal": "fold worse than Aptamer 3"}, "values": [{"sequence": "UGAUGACGGUAGAUUACCGGUAGAGUGACCGCAUCU", "binding signal": "> 10"}]}]}
